PubChem BioAssay (NCI)
About 83,000 compounds went through this panel and 20% of them were active in at least one assay; those are over-represented in the sample as a whole.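 A percent growth of 40 corresponds to 60% growth inhibition; 0 means no net growth; -100 means all cells died. Active threshold: below 10.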 A number with no mark means an inactive call. Active and inactive are the calls of the source.

Columns and labels:
Test in all cases: NCI-60 one-dose screen, 48 h (100 = growth as untreated, 0 = no growth, -100 = all killed)
Conditions in all cases: 10 µM unless noted
NCI-H23 lung = test system: NCI-H23 lung
NCI-H226 lung = test system: NCI-H226 lung
NCI-H322M lung = test system: NCI-H322M lung
HOP-62 NSCLC = test system: HOP-62 NSCLC
NCI-H460 lung = test system: NCI-H460 lung
HOP-92 NSCLC = test system: HOP-92 NSCLC
NCI-H522 lung = test system: NCI-H522 lung
A549/ATCC NSCLC = test system: A549/ATCC NSCLC
786-0 renal = test system: 786-0 renal
COLO 205 colon = test system: COLO 205 colon
DU-145 prostate = test system: DU-145 prostate
K-562 leukemia = test system: K-562 leukemia
MALME-3M melanoma = test system: MALME-3M melanoma
MDA-MB-231 breast = test system: MDA-MB-231 breast
RXF 393 renal = test system: RXF 393 renal
SF-268 CNS = test system: SF-268 CNS
SF-295 CNS = test system: SF-295 CNS
SF-539 CNS = test system: SF-539 CNS
UACC-257 melanoma = test system: UACC-257 melanoma
M14 melanoma = test system: M14 melanoma

Row | Compound | growth (NCI-H23 lung) | growth (NCI-H226 lung) [%] | growth (NCI-H322M lung) [%] | growth (HOP-62 NSCLC) [%] | growth (NCI-H460 lung) | growth (HOP-92 NSCLC) | growth (NCI-H522 lung) | growth (A549/ATCC NSCLC) [%] | growth (786-0 renal) [%] | growth (COLO 205 colon) | growth (DU-145 prostate) | growth (K-562 leukemia) | growth (MALME-3M melanoma) | growth (MDA-MB-231 breast) [%] | growth (RXF 393 renal) | growth (SF-268 CNS) [%] | growth (SF-295 CNS) [%] | growth (SF-539 CNS) | growth (UACC-257 melanoma) | growth (M14 melanoma)
1 | O=c1[nH]c(CN2CCN(c3cccc(Cl)c3)CC2)nc2cc(Cl)ccc12 | 84.9% | 87.6 | 113 | 89.7 | 104% | 105% | 66.6% | 88.9 | 90 | 106% | 101% | 97.9% | 108% | 104 | 90.3% | 99.3 | 100 | 94.2% | 59.9% | 89.1%
2 | CCOc1cc(NC(=O)c2ccccc2)c(OCC)cc1N | 102% | 106 | 141 | 102 | 114% | 104% | 98.3% | 115 | 110 | 116% | 110% | 113% | 147% | 104 | 117% | 106 | 121 | 112% | 118% | 116%
3 | COc1cc2c(c(OC)c1OC)-c1ccc(NNC(N)=S)c(=O)cc1[C@@H](NC(C)=O)CC2 | 5.07% (active) | 27.9 | 64.9 | 32.7 | -3.14% (active) | -6.59% (active) | -63.3% (active) | 15.7 | 21.9 | -95.6% (active) | -14.5% (active) | 10.1% | 88.4% | 20 | -8.91% (active) | 21.3 | 10.6 | -18.4% (active) | 57.2% | -2.7% (active)
4 | Clc1ccccc1/C=N\Nc1ccccn1 | 84.9% | 80.8 | 111 | 83.8 | 99.2% | 83.9% | 91.7% | 93.6 | 113 | 95.7% | 105% | 94.8% | 110% | 83.3 | 107% | 96.3 | 95.7 | 98.5% | 105% | 124%
5 | Cc1cccc([N+](=O)[O-])c1I | 105% | 102 | 112 | 101 | 111% | 87.4% | 93.8% | 102 | 108 | 110% | 116% | 141% | 116% | 102 | 111% | 105 | 101 | 105% | 96.7% | 108%
6 | CCCCCCCCCCCCNC(=S)N/N=C/c1ccccc1O | 60.9% | 69.2 | 83.5 | 74 | 49.6% | 84.2% | 78.1% | 95.6 | 89.5 | 33.1% | 68.1% | 61.2% | 98.9% | 78.8 | 107% | 65.5 | 70.7 | 85.4% | 98.2% | 78.1%
7 | NC(=S)Cc1ccccc1 | 102% | 96.8 | 98.3 | 98.1 | 106% | 108% | 92% | 99.7 | 99.6 | 108% | 104% | 97.1% | 92.7% | 101 | 116% | 99.8 | 91.9 | 95.5% | 103% | 98.6%
8 | N#Cc1c(N2CCOCC2)nc(=S)[nH]c1-c1ccco1 | 74.5% | 63.2 | 74.5 | 35.7 | 50.1% | -11.6% (active) | 49.6% | 83.6 | 65.8 | 75.7% | 79.2% | 88.4% | 2.17% (active) | 61.1 | 71.3% | 77.3 | 47.4 | 78.5% | 92.8% | 39.8%
9 | O=C(O)CC1CCCCC1c1ccccc1 (stereo not given) | 111% | 98.7 | 103 | 112 | 119% | 99.8% | 90.1% | 106 | 103 | 113% | 117% | 109% | 112% | 116 | 106% | 109 | 100 | 91.9% | 112% | 97.2%
10 | O=C(Nc1ccc(F)cc1)c1ccccc1 | 108% | 104 | 103 | 109 | 105% | 119% | 101% | 99.6 | 100 | 113% | 104% | 103% | 98.8% | 105 | 116% | 105 | 93.4 | 99.3% | 107% | 106%
11 | CCCCCC1CCCCN1C(=O)OCCCC (stereo not given) | 62% | 87.5 | 103 | 122 | 99.9% | 113% | 32% | 114 | 104 | 111% | 118% | 109% | 88.9% | 77.5 | 96.9% | 99.1 | 89.3 | 92% | -7.74% (active) | 105%
12 | CCn1cc(-c2cc(-c3ccc(Cl)cc3)nc(N)n2)c(-c2ccc(Br)cc2)n1 | 79.4% | 86.1 | 92.6 | 74.7 | 95.4% | 74.2% | 48.7% | 64.7 | 89.4 | 85.7% | 99.4% | 77.4% | 93.8% | 60.6 | 94.8% | 94.8 | 84.3 | 87.3% | 73.5% | 74.5%
13 | CCOC(=O)c1nn(C2CCCCO2)c2ccc(NC(=O)CSc3nc4ccccc4c(=O)[nH]3)cc12 (stereo not given) | 102% | 97.6 | 92.5 | 88.2 | 98.9% | 92.5% | 100% | 99.4 | 91 | 126% | 102% | 99.4% | 103% | 79.9 | 71.8% | 90.1 | 97.6 | 82.4% | 102% | 100%
14 | O=C1CC(c2ccccc2)Cc2nc3ccc(Br)cc3cc21 (stereo not given) | 39.6% | 24.1 | 35.9 | 40.4 | 4.63% (active) | 40.1% | -3.56% (active) | 23.8 | 41.2 | -36.3% (active) | -3.21% (active) | 6.14% (active) | 38.8% | 13.2 | 28.4% | 46.7 | 17.2 | 1.6% (active) | 69.2% | 10.2%
15 | O=C1/C(=C\c2cccn2Cc2ccccc2)c2ccccc2N1c1c(Cl)cccc1Cl | 68.7% | 53.1 | 54.8 | 77.2 | 42.7% | 1.73% (active) | 88.9% | 53.1 | 89 | -6.31% (active) | 95.2% | 87.6% | 54% | 28.9 | 68% | 80.6 | 77.5 | 95.4% | 87.2% | 77%
